# Many of the other results were omitted from the sample, so hits are more common in it than they were.
# Ba CapD inh = CapD enzyme inhibition. purified CapD enzyme, fluorescence intensity read-out; hits give low values. z-score (concentration not given with the values). 0.23% of 140,000 active; in the data active = z-score mostly below about -2.9, no sharp cut-off; inactive = mostly above about -1.9
# An asterisk follows results filed as active.
SMILES,Ba CapD inh
COc1ccc(N(C(C)=O)S(=O)(=O)c2cc(OC)ccc2OC)cc1,-1.1
Cc1[nH]c(=O)c(C#N)c(C)c1Cl,0.04
CCOC(=O)CCc1c(CC(=O)OCC)c[nH]c1/C=N/O,-10*
O=C(O)c1cc(Nc2ccccc2C(=O)O)nc(Nc2ccccc2C(=O)O)n1,-5.1*
Cn1c(SCc2cc(=O)n3ccsc3n2)nnc1-c1ccco1,-2
Cc1ccc(-n2cc(-c3ccc4c(c3)OCO4)[nH]c2=S)c(C)c1,-0.49
O=c1oc(-c2cccs2)ns1,-8.9*
Cc1ccc(C)c(N=C2c3ccccc3-c3nc4ccccc4cc32)c1,0.63
CCOC(=O)C1=C(N)n2c(s/c(=C/c3ccco3)c2=O)=C(C(=O)OCC)C1c1ccco1 (configuration not stated),-4.2*
O=C(N/N=C/c1ccc(F)cc1)c1c(O)c2c([nH]c1=O)CCCC2,0.095
COc1ccc(C2CCCCC2)cc1,0.46
O=C(O)CC(C(=O)O)N1C(=O)/C(=C/c2ccc(-c3ccc(Br)cc3)o2)SC1=S (configuration not stated),-4.5*
COc1ccc(N2C(=O)CCC2(C(N)=O)c2ccccc2)cc1 (configuration not stated),0.36
CCCCC(=O)N1c2ccc(OC)cc2C2=C(SC(C(=O)OCC)=C(C(=O)OCC)C23SC(C(=O)OCC)=C(C(=O)OCC)S3)C1(C)C,-0.15
CCCCn1c(O)c(C#N)c(C)c(N=Nc2ccc(OC)cc2)c1=O,-0.26
OC1(c2ccc(Cl)cc2)CCN(Cc2cn[nH]c2-c2ccccc2)CC1,-2.3*
CCOC(=O)c1cnc(=S)[nH]c1N,-0.74
CCOC(=O)c1ccc(NC(=S)N2CCOCC2)cc1,0.17
CCc1[nH]c(=O)c(C#N)c2c1CCCC2,42
CCOC(=O)c1coc2c(F)c(F)c(F)cc2c1=O,-12*
C=CCOc1ccc(C2Nc3ccccc3-c3nnc(SCC)nc3O2)cc1 (configuration not stated),-0.14
CC(=O)Nc1nc2ccccc2nc1Cl,-7.6*
CCN(CC)c1ccc(C(=O)Nn2c(-c3cc(OC)c(OC)c(OC)c3)nc3ccccc3c2=O)cc1,-0.23
O=C1C(=O)N(c2nc3ccccc3s2)C(c2cccc([N+](=O)[O-])c2)/C1=C(\O)c1ccccc1 (configuration not stated),0.035
Cc1nc2nc(NC(=O)c3ccc(F)cc3)[nH]n2c(=O)c1Cl,-0.065
SMILES,Ba CapD inh
CC(=O)Oc1ccc(/C=C2/C(=N)N3C(=NC2=O)SN=C3SC(C)C)cc1,-0.23
CN1/C(=C/C(=O)c2ccco2)Sc2ccccc21,-2
COc1ccc(C(=O)c2sc3nc(-c4ccco4)cc(C(F)(F)F)c3c2N)cc1OC,0.67
COc1cccc(/C=C2/CCC/C(=C\c3cccc(OC)c3OC)C2=O)c1OC,0.33
CCOC(=O)CCc1n[nH]c(=O)[nH]c1=O,-0.035
CCOc1cc(/C=C2\SC(NC(C)=O)=NC2=O)cc(Cl)c1OC(C)=O,0.095
O=C(Nc1cccc(C(=O)N2CCN(C(c3ccccc3)c3ccccc3)CC2)c1)c1ccco1,-0.07
CCc1ccc(NC(=O)C2COc3ccccc3O2)cc1 (configuration not stated),-0.2
COCCN(C1CCN(C(=O)C(c2ccccc2)c2ccccc2)CC1)S(=O)(=O)c1ccccc1,-0.15
COC(=O)C(Cc1ccc(Cl)cc1)NC(=O)c1ccccc1COC(=O)c1ccccc1 (configuration not stated),-0.34
O=C(COC(=O)C1CCCCC1)c1ccc(Cl)s1,0.035
CCOC(=O)C1=c2s/c(=C/c3cccc(F)c3)c(=O)n2C(N)=C(C#N)C1c1cccc(F)c1 (configuration not stated),-0.93
O=c1oc(-c2ccco2)ns1,-8.5*
COc1cccc(NS(=O)(=O)c2cc(C(=O)N3CCN(C)CC3)ccc2NCc2ccccc2Cl)c1,1.4
CCS(=O)(=O)C1=NSC2=NC(=O)/C(=C\c3ccco3)C(=N)N21,-3.4
O=C(OCc1cc(-c2ccc(Cl)c(Cl)c2)on1)c1ccc(F)cc1,-0.49
CC(=O)Nc1ccc([N+](=O)[O-])cc1,-1.6
O=C(N=Nc1c(O)[nH]c2ccccc12)C(O)c1ccccc1 (configuration not stated),-2.2
Cc1cc(C)cc(NS(=O)(=O)c2ccc3[nH]cc(C(=O)NCc4ccccc4)c(=O)c3c2)c1,-0.26
Cc1ccc(C)n1-c1ccccc1C1C=NNC1=O (configuration not stated),-4.1*
COc1ccccc1C1CCN(C(=O)CC(CC(=O)C2CC2)c2ccc(Br)cc2)CC1 (configuration not stated),-0.61
CCOC(=O)c1nonc1N,-0.2
O=C(O)Cn1c(O)c(C=Nc2ccccc2)sc1=S,-7.4*
C(=N\n1cnnc1)/c1ccccc1,0.41
CCOc1ccc2ccccc2c1/C=C1\C(=O)NC(=S)N(c2cccc(Cl)c2Cl)C1=O,-1.8
NC(=O)C1CCN(C(=O)OCCCCc2ccc([N+](=O)[O-])cc2)CC1,-0.45
COc1cccc(NC(=S)NNc2ccccc2)c1,-1.1
CCOC(=O)C1=C(N)n2c(s/c(=C/c3ccccc3)c2=O)=C(C(=O)OCC)C1c1ccccc1 (configuration not stated),0.45

# Screens (PubChem BioAssay)
